Laboratory results taken from the supplement of paper PMC6522484.
± gives the standard deviation of the averaged measurements.

Assays:
DLD1 [1] = experiment: cell viability (CellTiter-Glo) relative to plate median (fraction of plate median); higher = more viable cells; details: 5 µM; treatment time 24 h; reporter: 7TFP
Summary of the method: (§1)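 Values are well luminescence normalised to the plate median, from either a firefly luciferase or a CellTiterGlo readout on parallel plates. The cells, colorectal cancer lines stably transduced with lentiviral 7TFP or TCF4/Wnt firefly luciferase reporters, were treated with library compounds at a final 5 µM for 24 h. The mean of two independent replicates is listed.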

HCT116 = experiment: as above; details: 5 µM; treatment time 24 h; reporter: TCF4/Wnt
Summary of the method: as §1

SW480 [2] = experiment: as above; details: 5 µM; treatment time 24 h; reporter: 7TFP
Summary of the method: as §1

DLD1 [3] = experiment: TCF/Wnt firefly luciferase reporter signal relative to plate median (fraction of plate median); higher = higher Wnt reporter signal; details: 5 µM; treatment time 24 h; reporter: 7TFP
Summary of the method: as §1

SW480 [4] = experiment: as above; details: 5 µM; treatment time 24 h; reporter: 7TFP
Summary of the method: as §1

| SMILES | cell viability (DLD1 [1]) | cell viability (HCT116) | cell viability (SW480 [2]) | TCF/Wnt firefly luciferase reporter signal (DLD1 [3]) | TCF/Wnt firefly luciferase reporter signal (SW480 [4]) |
| --- | --- | --- | --- | --- | --- |
| O=C1NCCN(C(=O)[C@H](Cc2ccccc2)NC(=O)[C@@H]2CCCN2)C1=O [Prolyl-phenylalanyl-diketopiperazine] | 1.04 ± 0.15 | 1.02 ± 0.035 | 1.02 ± 0.021 | 0.984 ± 0.02 | 0.918 ± 0.0014 |
| C[C@H]1[C@H](C)CC[C@]2(C(=O)O)CC[C@]3(C)C(=CC[C@@H]4[C@@]5(C)C[C@@H](O)[C@H](O)[C@@](C)(CO)[C@@H]5[C@H](O)C[C@]43C)[C@H]12 | 1.01 ± 0.048 | 1.09 ± 0.099 | 0.985 ± 0.0085 | 0.919 ± 0.05 | 1.045 ± 0.0071 |
| CC(C)c1c(O)ccc2c1CCC1[C@@](C)(C=O)CCC[C@]21C (stereo not given in full) | 1.03 ± 0.021 | 1.01 ± 0.031 | 0.965 ± 0.04 | 1.03 ± 0.014 | 1.08 ± 0.028 |
| CCC(C)C(NC)C(=O)O (stereo not given) | 0.959 ± 0.073 | 0.923 ± 0.058 | 0.946 ± 0.05 | 1.01 ± 0.22 | 0.947 ± 0.09 |
| Cc1c(NC(C)C)c(=O)n(-c2ccccc2)n1C | 1.01 ± 0.014 | 1.05 ± 0.15 | 1.03 ± 0.045 | 0.95 ± 0.21 | 0.942 ± 0.0014 |
| NCc1ccc(S(N)(=O)=O)cc1 | 0.962 ± 0.023 | 1 ± 0.069 | 0.991 ± 0.042 | 1.03 ± 0.17 | 1.12 ± 0.078 |
| CC(=O)O[C@@H]1c2c(ccc3ccc(=O)oc23)OC(C)(C)[C@@H]1OC(=O)CC(C)C | 0.979 ± 0.044 | 1.02 ± 0.029 | 0.931 ± 0.059 | 0.875 ± 0.066 | 0.959 ± 0.054 |
| CCOc1ccc2c(c1)C(C)=CC(C)(C)N2 | 1 ± 0.071 | 0.91 ± 0.09 | 1.01 ± 0.035 | 0.775 ± 0.12 | 0.899 ± 0.056 |
| C[C@]12CC[C@@H]3c4ccc(O)cc4CC[C@H]3[C@@H]1CC[C@@H]2OC(=O)CCC1CCCC1 | 0.957 ± 0.044 | 1.01 ± 0.065 | 0.967 ± 0.04 | 1.17 ± 0.021 | 1.11 |
| NC(=O)C(c1ccccc1)(c1ccccc1)[C@@H]1CCN(CCc2ccc3c(c2)CCO3)C1 | 0.873 ± 0.067 | 0.983 ± 0.0042 | 0.947 ± 0.03 | 1.03 ± 0.094 | 1.005 ± 0.0071 |
| CC(=O)N[C@@H](CC(C)C)C(=O)O | 1.04 ± 0.014 | 1.04 ± 0.093 | 0.966 ± 0.062 | 1.03 ± 0.18 | 1.13 ± 0.057 |
| CC(C)c1ncc(Cc2ccccc2)[nH]c1=O [Phevalin] | 1.14 ± 0.22 | 1.07 ± 0.014 | 1.004 ± 0.0078 | 0.982 ± 0.019 | 0.922 ± 0.12 |
| COc1ccc(C(=O)c2ccccc2)c(O)c1 | 1.04 ± 0.042 | 1.185 ± 0.0071 | 1.01 ± 0.016 | 0.8625 ± 0.0064 | 1.05 ± 0.028 |
| COc1cccc(/C=C/C(=O)O)c1C(C)C | 0.981 ± 0.042 | 1.03 ± 0.093 | 1 ± 0.041 | 1.12 ± 0.26 | 1.03 ± 0.17 |
